We go through six compounds from PubChem BioAssay.

Active and inactive are the calls of the source.

Experiment [1] concerns Plasmodium falciparum Sir2 (PF13_0152, Sir2A). As to the kind of experiment: pfSir2 binders on small-molecule microarrays, primary screen, biochemical, small-molecule microarray, 635 nm fluorescence (AID 1098).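 Note: score merges spot fluorescence intensity with its signal-to-noise ratio.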 Particulars: small-molecule microarray binding, fluorescence 635 nm; higher = more signal.
Experiment [2] in a line: small-molecule microarray binders of probe aDKK1, primary screen, biochemical, biotinylated probe, 635/667 nm fluorescence (AID 1099).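 Note: score merges 667nm spot fluorescence with signal to noise across triplicate slides.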 Particulars: higher = more signal.
The nature of experiment [3]: small-molecule microarray binders of probe aCHRDL2, primary screen, biochemical, biotinylated probe, 635/667 nm fluorescence (AID 1100). As to conditions: higher = more signal.
Experiment [4] is described as follows: splicing luciferase reporter signal modulators, primary screen, spliceosome inhibition project, cell-based, HEK293, splice +/- reporter (AID 1101).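 Note: HEK293 cells carrying a splicing-competent luciferase reporter gene; test concentration not given here.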 As to conditions: luminescence, 24 h, higher = more signal, called active from +8 up or from −8 down. A general note: Reporter assays use an easily measured gene product as a stand-in for the process of interest.
Experiment [5] deals with Fibroblast growth factor 10 (Homo sapiens) (UniProt O15520). In words: FGF10 binders on small-molecule microarrays, primary screen, biochemical, small-molecule microarray, 635 nm fluorescence (AID 1102). Particulars: FGF10 binding, fluorescence 635 nm, higher = more signal.
The subject of experiment [6] is glycogen synthase kinase-3 (GSK3A per assay name; protocol says GSK3B). In words: GSK3 binders on small-molecule microarrays, primary screen, biochemical, small-molecule microarray, 635 nm fluorescence, GSK3A (AID 1103). Note: the record names both GSK3A and GSK3B. Particulars: small-molecule microarray binding, fluorescence 635 nm; higher = more signal.
The target of experiment [7] is Epidermal growth factor receptor (Homo sapiens) (UniProt P00533). In words: EGFR binders on small-molecule microarrays, primary screen, biochemical, small-molecule microarray, 635 nm fluorescence (AID 1104).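 Note: score merges 667 nm emission intensity with spot signal to noise over triplicate slides.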 Particulars: EGFR binding, higher = more signal.
In experiment [8] the target is Follistatin-related protein 3 (Homo sapiens) (UniProt O95633). In words: FSTL3 binders on small-molecule microarrays, primary screen, biochemical, small-molecule microarray, 635 nm fluorescence (AID 1105).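 Note: score merges emission near 667 nm and signal to noise per printed spot across three slides.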 As to conditions: FSTL3 binding, higher = more signal.
The target of experiment [9] is Dickkopf-related protein 1 (Homo sapiens) (UniProt O94907). In words: DKK1 binders on small-molecule microarrays, primary screen, biochemical, small-molecule microarray, 635 nm fluorescence scan (AID 1106).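 Note: score merges emission near 667 nm with signal to noise over three replicate slides.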 Particulars: DKK1 binding, higher = more signal.
Experiment [10] relates to Inhibin beta A chain (activin A). As to the kind of experiment: INHBA (activin A) binders on microarrays, primary screen, biochemical, small-molecule microarray, 635 nm fluorescence scan (AID 1107).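 Note: mouse activin A protein probed at 4.33 µg/mL on printed slides; score merges bound-protein fluorescence near 667 nm with spot signal-to-noise.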 Particulars: small-molecule microarray binding, higher = more signal.
Experiment [11] concerns Human papillomavirus type 1a protein E7 (residues 44-93). As to the kind of experiment: HPV1a E7 fragment binders on microarrays, primary screen, biochemical, small-molecule microarray, residues 44-93, 635 nm fluorescence (AID 1108).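 Note: E7 fragment applied at 1 µg/mL in TBST for 1 h at 4 C; score combines spot fluorescence with its signal to noise ratio.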 As to conditions: small-molecule microarray binding, fluorescence 635 nm; higher = more signal.
Experiment [12] in a line: modulators of HCV replicon luciferase signal, primary screen, HCV replication inhibitor project, Huh7 cells, luciferase reporter (AID 1109).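 Note: huh7 hepatoma cells harbouring a luciferase neomycin HCV replicon reporter; luciferase luminescence as measure of HCV replicon replication; test concentration not given here.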 As to conditions: 48 h, higher = more signal. (Replicon systems follow genome replication, usually without infectious particles.)
Experiment [13] has as its target Left-right determination factor 2 (Homo sapiens) (UniProt O00292). As to the kind of experiment: LEFTY2 binders on small-molecule microarrays, primary screen, biochemical, small-molecule microarray, 635 nm fluorescence scan (AID 1110). Particulars: LEFTY2 binding, higher = more signal.
For experiment [14], the target named is Calmodulin-1 (Homo sapiens) (UniProt P0DP23). In words: CALM1 binders on microarrays, EGTA buffer, profiling panel, biochemical, small-molecule microarray, Cy5-labelled CALM1 (AID 1111).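 Note: labelled calmodulin applied in Tris saline Tween buffer holding calcium plus EGTA and DTT.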 Particulars: Cy5-CALM1 binding fluorescence, higher = more signal.
For experiment [15] the target is unchanged. As to the kind of experiment: calcium-bound CALM1 binders on microarrays, profiling panel, artefact control for SMM control-protein annotation, biochemical, small-molecule microarray, Cy5-labelled CALM1, plus calcium (AID 1112).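 Note: score merges spot fluorescence with signal to noise from triplicate slides.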 Particulars: Cy5-CALM1 binding fluorescence, higher = more signal.
Experiment [16] in a line: small-molecule microarray binders of probe aWnt5a, primary screen, biochemical, biotinylated probe, 635/667 nm fluorescence (AID 1113).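 Note: score merges 667 nm fluorescence intensity with signal-to-noise per printed feature.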 Particulars: higher = more signal.
Experiment [17] is described as follows: small-molecule microarray binders of probe aShh, primary screen, biochemical, biotinylated probe, 635/667 nm fluorescence (AID 1114).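 Note: probe is biotin-labelled aShh protein from a stem cell growth factor screen; measures binding of labelled protein to compounds printed on the slide; score merges feature fluorescence at 667 nm with signal-to-noise.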 Particulars: higher = more signal.
A short description of experiment [18]: small-molecule microarray binders of probe aNog, primary screen, biochemical, biotinylated probe, 635/667 nm fluorescence (AID 1115).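 Note: probe is biotinylated aNog protein used at 0.15 µg/mL for 1 h at 4 C; z-score combines 667 nm fluorescence of each spot with its signal to noise.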 Particulars: higher = more signal.
Experiment [19] concerns the target Torsin-1A-interacting protein 1 (Homo sapiens) (UniProt Q5JTV8). As to the kind of experiment: LAP1 binders from COS7 cell lysate, primary screen, small-molecule microarray, 635/667 nm fluorescence (AID 1116). Particulars: COS7-hLAP1 lysate binding, 635 nm fluorescence, higher = more signal.
In experiment [20] the target is Alpha-bungarotoxin (Bungarus multicinctus) (UniProt P60615). In words: alpha-bungarotoxin binders on microarray, profiling panel, artefact control for SMM control protein annotation, biochemical, small-molecule microarray, Alexa647 label, 635/667 nm fluorescence (AID 1117). As to conditions: alpha-BTX-A647 binding fluorescence, higher = more signal.
Chain of Alpha-bungarotoxin (Bungarus multicinctus) (P60615 whole entry, looked up): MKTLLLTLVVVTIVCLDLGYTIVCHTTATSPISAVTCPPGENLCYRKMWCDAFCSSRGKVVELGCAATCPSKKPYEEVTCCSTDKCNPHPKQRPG

Chain of Torsin-1A-interacting protein 1 (Homo sapiens) (Q5JTV8 whole entry, looked up): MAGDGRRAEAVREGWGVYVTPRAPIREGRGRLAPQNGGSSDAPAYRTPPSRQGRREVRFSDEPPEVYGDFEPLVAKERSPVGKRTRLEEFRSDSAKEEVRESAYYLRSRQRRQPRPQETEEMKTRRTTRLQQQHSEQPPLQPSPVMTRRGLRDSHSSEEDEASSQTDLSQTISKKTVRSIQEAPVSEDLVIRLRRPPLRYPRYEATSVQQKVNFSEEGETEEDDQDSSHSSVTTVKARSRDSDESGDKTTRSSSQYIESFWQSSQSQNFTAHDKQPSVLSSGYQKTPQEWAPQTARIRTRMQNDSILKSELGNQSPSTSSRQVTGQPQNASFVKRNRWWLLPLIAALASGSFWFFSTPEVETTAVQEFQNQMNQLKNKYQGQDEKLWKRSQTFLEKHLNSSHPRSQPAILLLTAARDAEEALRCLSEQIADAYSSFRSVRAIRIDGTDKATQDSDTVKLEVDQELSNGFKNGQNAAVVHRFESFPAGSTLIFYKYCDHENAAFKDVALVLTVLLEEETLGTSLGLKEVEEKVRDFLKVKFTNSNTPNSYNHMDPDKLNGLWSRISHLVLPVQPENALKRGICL
Chain of Follistatin-related protein 3 (Homo sapiens) (O95633 whole entry, looked up): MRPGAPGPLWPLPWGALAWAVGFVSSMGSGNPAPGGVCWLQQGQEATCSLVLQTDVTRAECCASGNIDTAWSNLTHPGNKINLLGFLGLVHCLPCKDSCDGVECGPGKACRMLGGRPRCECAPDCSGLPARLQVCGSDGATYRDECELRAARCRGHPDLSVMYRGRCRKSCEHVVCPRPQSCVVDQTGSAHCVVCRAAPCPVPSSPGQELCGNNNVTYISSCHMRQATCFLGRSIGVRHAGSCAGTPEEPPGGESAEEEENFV
Chain of Left-right determination factor 2 (Homo sapiens) (O00292 whole entry, looked up): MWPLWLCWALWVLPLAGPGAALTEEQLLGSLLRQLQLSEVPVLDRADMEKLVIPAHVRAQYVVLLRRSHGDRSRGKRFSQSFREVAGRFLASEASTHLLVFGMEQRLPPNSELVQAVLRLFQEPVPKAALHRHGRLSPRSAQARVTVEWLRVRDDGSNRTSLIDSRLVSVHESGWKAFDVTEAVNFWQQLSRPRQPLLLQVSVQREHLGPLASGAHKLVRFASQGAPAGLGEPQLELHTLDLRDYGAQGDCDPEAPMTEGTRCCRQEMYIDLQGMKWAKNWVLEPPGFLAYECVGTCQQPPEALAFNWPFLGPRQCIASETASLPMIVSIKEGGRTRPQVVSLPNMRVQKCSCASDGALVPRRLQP
Chain of Epidermal growth factor receptor (Homo sapiens) (P00533 whole entry, looked up): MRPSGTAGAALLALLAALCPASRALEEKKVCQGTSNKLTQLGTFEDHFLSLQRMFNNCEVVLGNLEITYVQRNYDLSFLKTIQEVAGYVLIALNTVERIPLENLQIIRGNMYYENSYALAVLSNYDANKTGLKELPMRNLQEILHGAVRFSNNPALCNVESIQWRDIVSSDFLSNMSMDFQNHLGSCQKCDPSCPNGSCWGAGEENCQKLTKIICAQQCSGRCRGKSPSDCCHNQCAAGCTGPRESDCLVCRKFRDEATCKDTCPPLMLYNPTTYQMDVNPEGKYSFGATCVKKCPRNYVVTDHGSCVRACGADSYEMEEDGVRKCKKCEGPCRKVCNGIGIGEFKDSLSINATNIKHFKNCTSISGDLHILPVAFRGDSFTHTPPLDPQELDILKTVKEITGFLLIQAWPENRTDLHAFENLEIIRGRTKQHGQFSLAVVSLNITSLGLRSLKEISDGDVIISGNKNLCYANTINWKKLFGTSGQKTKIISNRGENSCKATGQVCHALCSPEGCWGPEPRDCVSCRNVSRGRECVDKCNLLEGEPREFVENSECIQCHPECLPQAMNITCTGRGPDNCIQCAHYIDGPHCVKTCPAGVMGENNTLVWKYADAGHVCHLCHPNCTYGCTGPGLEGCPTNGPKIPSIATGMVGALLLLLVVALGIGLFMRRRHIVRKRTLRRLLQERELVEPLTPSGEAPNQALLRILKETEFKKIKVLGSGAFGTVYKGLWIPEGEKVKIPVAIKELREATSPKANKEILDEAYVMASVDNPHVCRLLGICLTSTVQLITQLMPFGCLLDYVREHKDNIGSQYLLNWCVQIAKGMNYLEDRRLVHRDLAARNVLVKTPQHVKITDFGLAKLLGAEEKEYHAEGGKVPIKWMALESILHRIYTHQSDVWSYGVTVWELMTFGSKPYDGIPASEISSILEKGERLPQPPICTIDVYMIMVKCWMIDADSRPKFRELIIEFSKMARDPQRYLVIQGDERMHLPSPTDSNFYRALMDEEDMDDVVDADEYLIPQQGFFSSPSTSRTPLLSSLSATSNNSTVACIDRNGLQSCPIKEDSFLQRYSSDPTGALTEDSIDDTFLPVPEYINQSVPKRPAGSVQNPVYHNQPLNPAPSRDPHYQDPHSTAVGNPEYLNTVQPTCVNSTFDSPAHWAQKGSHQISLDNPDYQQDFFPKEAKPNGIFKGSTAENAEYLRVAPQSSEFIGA
Chain of Dickkopf-related protein 1 (Homo sapiens) (O94907 whole entry, looked up): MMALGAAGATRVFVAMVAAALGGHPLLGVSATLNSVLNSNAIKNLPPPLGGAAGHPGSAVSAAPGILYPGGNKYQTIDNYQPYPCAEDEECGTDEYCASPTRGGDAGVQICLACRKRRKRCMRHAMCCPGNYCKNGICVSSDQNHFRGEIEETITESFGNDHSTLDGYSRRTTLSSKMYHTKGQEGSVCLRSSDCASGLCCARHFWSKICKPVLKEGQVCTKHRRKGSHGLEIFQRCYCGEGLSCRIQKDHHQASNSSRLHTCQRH
Chain of Fibroblast growth factor 10 (Homo sapiens) (O15520 whole entry, looked up): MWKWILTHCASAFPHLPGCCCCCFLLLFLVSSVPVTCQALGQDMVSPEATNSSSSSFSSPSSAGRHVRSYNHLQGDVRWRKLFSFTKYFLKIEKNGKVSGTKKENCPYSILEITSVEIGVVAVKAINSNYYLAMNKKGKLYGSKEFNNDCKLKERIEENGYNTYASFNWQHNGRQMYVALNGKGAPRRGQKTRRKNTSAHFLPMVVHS

For `O=C1N(CCS(=O)(=O)c2ccccc2)Cc2ccccc2[C@H]2OC(c3ccc(OCCCO)cc3)=N[C@@]12CCS(=O)(=O)c1ccccc1`, the composite z-score is 1.55 in experiment [1]; 0.883 in experiment [2]; 1.13 in [3]; 1.03 in [5]; 0.916 in experiment [6]; 0.423 in experiment [7]. Further, the composite z-score in experiment [8] was found to be 0.411; in experiment [9] it was 0.13; in experiment [10], 1.03; in experiment [11] it was 0.961; in [13] it was 0.558; in experiment [14] it was 1.25. The composite z-score in experiment [15] was found to be 0.38; in experiment [16], 0.115; in experiment [17], 0.0348; in experiment [18] it was 0.763; in [19] it was 1.41; in [20], 1.97. In addition, the z-score is -0.872 (inactive) in experiment [4] and -1.55 in [12].
Consider `CN(C)CCCNC(=O)[C@@]1(Cc2ccccc2I)c2ccccc2C(=O)N(Cc2ccccc2C(F)(F)F)[C@H]1c1ccc(CO)cc1`, for which the composite z-score was 0.278 in [1]; 0.234 in experiment [2]; 0.86 in experiment [3]; -0.75 in experiment [5]; 0.391 in [6]; -1.62 in experiment [7]. Moreover, the composite z-score is -1.34 in experiment [8]; -1.33 in experiment [9]; 0.094 in experiment [10]; 0.973 in [11]; -1.2 in experiment [13]; -0.327 in experiment [14]. The composite z-score was -0.149 in experiment [15]; -0.176 in [16]; -0.138 in experiment [17]; 0.612 in [18]; 0.283 in experiment [19]; 0.376 in experiment [20]. Besides, the z-score is -1.55 (inactive) in experiment [4] and -3.4 in [12].
With `CC(C)N1C(=O)C[C@@](C(=O)NCc2ccccc2)(c2ccc([N+](=O)[O-])cc2)[C@H]1c1ccc(CO)cc1`, the composite z-score in experiment [1] was 0.142; in experiment [2], -0.0752; in experiment [3], 0.934; in experiment [5], 0.484; in experiment [6], 0.321; in experiment [7], -0.786. Moreover, the composite z-score in experiment [8] is -0.17; in [9] it was -0.0781; in experiment [10], 0.0614; in [11], 1.37; in experiment [13] it was -0.57; in experiment [14], -0.47. In addition, the composite z-score is -0.602 in experiment [15]; -0.0894 in experiment [16]; -0.13 in experiment [17]; -0.498 in [18]; 1.99 in [19]; -0.148 in experiment [20]. Further, the z-score in [4] was 0.0798 (inactive); in experiment [12], -0.0323.
`O=C1O[C@H](c2ccccc2)[C@H](c2ccccc2)N2[C@H]1[C@@H](C(=O)N1CCN(c3ncccn3)CC1)[C@]1(C(=O)Nc3ccccc31)[C@H]2c1ccc(OCCO)cc1`: the composite z-score was 0.348 in experiment [1]; -0.0864 in experiment [2]; 0.174 in experiment [3]; 1.29 in experiment [5]; 1.22 in experiment [6]; 0.665 in [7]. Besides, the composite z-score was 1.32 in experiment [8]; 0.632 in [9]; 0.395 in [10]; 1.42 in experiment [11]; 0.609 in experiment [13]; -0.316 in experiment [14]. Besides, the composite z-score in [15] is -0.802; in experiment [16], -0.0286; in experiment [17] it was -0.0578; in experiment [18], -0.0464; in experiment [19], 0.75; in experiment [20], 0.4. The z-score in [4] is -1.15 (inactive); in [12], -1.67.
For `C=CCNC(=O)[C@@H]1[C@H]2C(=O)O[C@H](c3ccccc3)[C@H](c3ccccc3)N2[C@H](c2ccc(OCCO)cc2)[C@@]12C(=O)Nc1ccccc12`, the composite z-score in [1] was 1.06; in experiment [2], 0.454; in [3] it was -0.0808; in experiment [5], 0.772; in experiment [6] it was 0.839; in [7], 0.254. Moreover, the composite z-score is 0.774 in [8]; 0.228 in experiment [9]; 0.344 in [10]; 1.39 in experiment [11]; 0.302 in [13]; 0.705 in experiment [14]. Further, the composite z-score in [15] is -0.495; in [16], -0.0179; in experiment [17] it was 0.0469; in experiment [18], -0.543; in [19] it was 1.55; in experiment [20], 1.05. The values for the z-score in experiment [4] and in [12] were -0.0935 (inactive) and -1.72, respectively.
In the case of `C=CCOC(=O)[C@H]1[C@@H]2C(=O)O[C@@H](c3ccccc3)[C@@H](c3ccccc3)N2[C@@H](c2ccc(OCCOC(=O)[C@@H]3C[C@@H]4C(=O)NCC(=O)N4[C@@H]3c3ccc(O)cc3)cc2)[C@]12C(=O)Nc1ccccc12`, the composite z-score was 1.24 in experiment [1]; -0.206 in experiment [2]; -0.167 in [3]; 1.14 in experiment [5]; 1.19 in [6]; 0.457 in [7]. In addition, the composite z-score in [8] was found to be 1.34; in experiment [9], 0.535; in experiment [10], 0.217; in experiment [11], 0.919; in experiment [13] it was 0.733; in experiment [14], 0.325. The composite z-score in [15] was 0.0637; in experiment [16], -0.0573; in [17], -0.0192; in [18], -0.0216; in [19], 0.609; in experiment [20], -0.195. Besides, the z-score was -1.15 (inactive) in experiment [4] and -1.34 in [12].
